Screening results deposited in PubChem BioAssay by National Center for Advancing Translational Sciences (NCATS).
HCMV inh: qHTS Assay for inhibitors of the human cytomegalovirus (HCMV) | HFF cells, HCMV-luciferase reporter, 72 h; active compounds read low | hit rate 4.5% among 410,000 | activity change, negative = inhibition, % at 57.5 µM; in the data active = activity change below about -60%; inconclusive = no clear call, values can overlap the other calls; inactive = above about -39%
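Inhibition of viral replication was scored as loss of reporter luminescence in HFFs infected with HCMV-luciferase (MOI 1 PFU/cell) for 72 h; compounds tested at 2 doses, normalized to buffer and Salinomycin controls.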
Pf growth 96h: Primary qHTS for delayed death inhibitors of the malarial parasite plastid, 96 hour incubation. Potency, µM (series often up to 28.7 µM), usual class: inhibitors. hit rate 6.9% among 320,000. P. falciparum luciferase reporter growth, 96 h
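Infected RBCs, 2% Hct / 0.05% parasitemia final; luciferase-reporter P. falciparum; cpd 96 h, 37 C, 5% CO2; luciferase detection reagent; luminescence.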
LASV entry inh: qHTS for Inhibitors of binding or entry into cells for Lassa Virus | Lassa virus pseudotype entry inhibition, cell reporter | Potency, µM (doses to about 37.9 µM), usual class: inhibitors | hit rate 1.2% among 300,000 | AID 540256, 2011; calls by dose curve; tested in HEK293 cells; also: nearly all actives have a fitted effect of over 50% in size
Pf growth 48h: Primary qHTS for delayed death inhibitors of the malarial parasite plastid, 48 hour incubation. P. falciparum luciferase growth in erythrocytes, 48 h. Potency, µM (titrated, usually from 28.7 µM), most hits filed as inhibitors. hit rate 5.9% among 310,000. AID 504832, 2011
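Here the parasites carry a stable luciferase gene and grow inside erythrocytes in Albumax-based RPMI medium with compound for one erythrocytic cycle. Activity is scored as loss of luminescent signal.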
MARV entry inh: qHTS for inhibitors of binding or entry into cells for Marburg Virus; hit rate 1.8% among 300,000; AID 540276, 2011; Potency, µM (highest dose often 37.8 µM), hits mostly inhibitors; Marburg virus pseudotyped entry inhibition, cell reporter; calls by dose curve; tested in HEK293 cells
HCV inh: qHTS Assay for Inhibitors of Hepatitis C Virus (HCV). AID 651820, 2012. Potency, µM (series often up to 41.8 µM), usual class: inhibitors. Huh7.5.1 HCVcc-Cre infection, luciferase reporter, 44 h. hit rate 3.4% among 340,000
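After 44 h co-culture of compound, cells and HCVcc-Cre (~0.5 moi), substrate is added for 15 min at room temperature and luciferase measured over 15 sec. Cells were seeded at 1,000/well and pre-cultured 4 h.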
A number is an active result; - = inactive; ? = inconclusive; . = not tested or not shown; [ ] = dose if it differs, or a comment. Most compounds without a hit are left out; they make up all but 14% or so of the library. Unless noted, calls follow the shape of the dose curve; as a rule, active = well fitted inhibition curve with a large enough effect; inconclusive = small, poorly fitted or top-dose-only effect, or another doubt; inactive = no such curve, though single readings can be large or run the other way.

SMILES	HCMV inh	Pf growth 96h	LASV entry inh	Pf growth 48h	MARV entry inh	HCV inh
COc1ccccc1CCC(=O)Nc1ccc(S(=O)(=O)Nc2ncccn2)cc1	-	.	.	.	.	.
Cc1ccc(CN2CCN(Cc3nc4ccccc4nc3C)CC2CCO)cc1 (stereo not drawn)	-	?	.	?	.	-
COc1ccc(OC)c(/C=C2\SC(=S)N(Cc3cccnc3)C2=O)c1	?	9.3µM	?	-	?	-
O=C(COc1ccc(Cl)cc1Cl)NNC(=S)Nc1ccc(F)cc1	-103.3	-	-	-	-	-
Brc1ccc(C[n+]2ccccc2)cc1	-	7.4µM	.	2.9µM	.	7.9µM
CSc1nc2c(c(=O)n1-c1ccc(C)cc1)SCC2	-	-	-	9.3µM	-	-
CCOC(=O)C1CCCN(C2=NC(=O)/C(=C/c3ccc(OC)cc3OC)S2)C1 (stereo not drawn)	-	-	.	6.6µM	.	?
CCCCc1ccc(-c2ccc(Br)cc2O)nc1	-	-	-	.	?	-
Cc1c(-c2cccc(NC(=O)Nc3ccc(Cl)cc3)c2)nc2ncccn12	-85.8	.	-	.	.	.
Cc1ccc(NC(=O)Nc2nnc(SCC(=O)Nc3ccc(F)cc3F)s2)cc1	-	.	-	.	.	.
O=C(Cn1ncc2c3ccccc3n(Cc3cccc(Cl)c3)c2c1=O)NCCC1=CCCCC1	-	.	-	.	-	.
CO[C@H](C1CCCCC1)[C@H](C)/C=C/CC(=O)OCCCc1ccccc1	.	.	.	.	-	.
Cc1cccc(-c2nn(-c3ccccc3)cc2C(=O)N(C)CC(=O)Nc2ccc(N3CCOCC3)cc2)c1	-	-	-	-	-	-[8.37 µM]
CCCC(=O)Nc1ccc(C(=O)N/N=C/c2ccc([N+](=O)[O-])o2)cc1	-95	1.7µM	?	-	12µM	?
COc1ccc2c(C)cc(SCC(=O)Nc3nsc(-c4ccc(C)cc4)n3)nc2c1	-	-	-	-	-	-
Cc1ccc(NS(=O)(=O)c2cc(C(=O)NCCSC3CCCCC3)ccc2C)cc1	-	-	?	?	?	?
O=C(CNC(=O)c1ccccc1F)NCc1ccccn1	-	.	.	.	.	-
COc1ccc(Oc2nc3c(c(=O)n(C)c(=O)n3C)n2Cc2ccc(Cl)cc2Cl)cc1	-	.	-	.	.	.
Cc1ccc(S(=O)(=O)n2nccc2-c2c(-c3ccccc3)noc2C)cc1	-	?	?	5.9µM	?	-
CCOC(=O)[C@H]1[C@H]2COc3ccc(OC)cc3[C@@H]2N2C(=O)c3cc(OC)ccc3NC(=O)[C@@]12C	-	?	.	10µM	.	-
O=C1CCCC2=C1C(c1ccccc1)NC(=S)N2 (stereo not drawn)	-103	-	-	-	-	-
CCN(CC)S(=O)(=O)c1ccc2c(c1)nc(CCC(=O)Nc1ccc3c(c1)OCO3)n2C	?	9.28µM	-	?	?	-
COCCCNC(=S)N1CCN(c2ccc([N+](=O)[O-])cc2)CC1	?	-	-	6.57µM	?	?
CCOC(=O)c1cc(-c2ccccc2)n(CCC(=O)NC2CCCCC2)c1C	-	.	-	.	.	.
CN(C)C(=S)SC(=S)N(C)C	.	3.4µM	.	5.4µM	.	.
SMILES	HCMV inh	Pf growth 96h	LASV entry inh	Pf growth 48h	MARV entry inh	HCV inh
C[C@@H]1CN([C@H](C)CO)C(=O)c2c(c3ccccc3n2C)-c2ccccc2CO[C@H]1CN(C)S(=O)(=O)c1cn(C)cn1	-	.	.	.	.	.
COC(C(=O)Nc1ccc(S(=O)(=O)Nc2ccc(F)cc2)cc1)c1ccccc1 (stereo not drawn)	-62	?	?	-	7.9µM	-
Cc1onc(-c2c(F)cccc2Cl)c1C(=O)Nc1sc2c(c1C(N)=O)CCC2	-74.2	?	-	.	?	?
C/C=C/c1ccc(OCC(=O)Nc2cc(Cl)ccc2-n2cncn2)c(OC)c1	-	12µM	-	?	-	?
CCCCNc1nc2sc3c(c2c(=O)n1-c1cccc(Cl)c1)CCN(C)C3	-	0.37µM	-	1.9µM	?	4µM
CCN(CC)c1nc(Nc2ccc([N+](=O)[O-])cc2)nc(N(CC)CC)n1	-	-	.	?	.	11µM
Clc1ccc(CN2CC[C@H]3C=CCc4cccc(c43)C2)cc1	-	1.9µM	.	3.7µM	.	-
CCOC(=O)c1sc(NC(=O)c2sccc2C)cc1C	-	-	?	.	?	10µM
O=C1CCC2CCCCC2O1 (stereo not drawn)	.	.	.	.	-	.
CCOC(=O)N1CCC(NC(=O)CSCc2nc(-c3ccc(C)cc3)oc2C)CC1	-63.2	-	.	-	.	?
C=CCNCCCCOc1cccc(Br)c1	-	-	-	?	13µM	-
CCn1cc(CN2CCCC(C(=O)Nc3ccc(-c4cscn4)cc3)C2)cn1 (stereo not drawn)	-	-	-	-	-	-
COc1ccc(-n2nc(C(=O)NCC(=O)Nc3ccccn3)c3ccccc3c2=O)cc1	-	-	-	-	?	?
Cc1cccc2c(C(=O)Nc3ccc(Br)cc3)cc(-c3ccccn3)nc12	-	?	-	-	?	-
Cc1ccc(-n2c(SCCC(C)C)nc3sc4c(c3c2=O)CC(C)(C)OC4)cc1	-	.	-	.	-	.
Cc1ccc(S(=O)(=O)Nc2cc(Cl)c3oc4c(c3c2)C(=O)CC(C)(C)C4)cc1	-	.	-	.	?	.
CCCCNC(=O)C(NC(=O)c1ccc(C)cc1)C(=O)c1ccccc1 (stereo not drawn)	-	.	.	.	.	.
COc1ccccc1OCC(=O)Nc1nnc(-c2ccco2)s1	-	-	-	-	?	-
Cc1ccc2sc(N3CCN(C(=O)CCS(=O)(=O)c4ccc(F)cc4)CC3)nc2c1C	-	.	-	.	.	.
Nc1nonc1-c1nc2ccccc2n1Cc1ccc(Cl)cc1	-	.	-	.	-	-
O=C(Cn1cnc2ccccc21)c1ccc(Br)cc1	-	-	-	?	-	-
